From PubChem BioAssay AID1159580 (chemical genetic matrix, 2015)
Values joined by “and” are separate entries in the source; they are usually repeats but may differ in a detail not shown here. Equal values may be shown once. About 2,000 (36%) of roughly 5,500 compounds were called active. Roughly 18% stayed inconclusive and do not appear here. Rule as the data show it: active = normalized growth mostly below about 0.91 (no sharp cut-off); inconclusive = no clear call, values can overlap the other calls; inactive = mostly above about 0.92. The list shows a part of the results.

Assay: chemical genetic growth profiling, strain panel (AID 1159580);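 also: tested at 20 µM; growth read once vehicle control cultures reached saturation at 30 °C; 1 = growth at the plate median or of vehicle wells; lower values mean less growth of the strain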
Details: S. cerevisiae deletion strains, growth OD

Measured: normalized growth

OCCN(CCO)c1nc(N2CCCCC2)c2nc(N(CCO)CCO)nc(N3CCCCC3)c2n1
inactive: locus YAL013W, strain DEP1, stronger effect = lower value 1.02 | locus YAL021C, strain ccr4, stronger effect = lower value 0.962 | locus YAL026C, strain drs2, stronger effect = lower value 0.964 | locus YAL030W, strain snc1, stronger effect = lower value 0.992 | locus YAL040C, strain CLN3, stronger effect = lower value 0.999 | locus YBL061C, strain skt5, stronger effect = lower value 0.992 | locus YBR009C, strain hhf1, stronger effect = lower value 0.981 | locus YBR021W, strain FUR4, stronger effect = lower value 0.956 | locus YBR023C, strain chs3, stronger effect = lower value 1 | locus YBR171W, strain sec66, stronger effect = lower value 0.994 | locus YBR229C, strain ROT2, stronger effect = lower value 1.01 | locus YBR231C, strain swc5, stronger effect = lower value 0.944 | locus YBR279W, strain paf1, stronger effect = lower value 0.986 | locus YCL011C, strain gbp2, stronger effect = lower value 0.998 | locus YCL016C, strain dcc1, stronger effect = lower value 1.03 | locus YCL029C, strain bik1, stronger effect = lower value 1.01 | locus YCL061C, strain MRC1 (second series), stronger effect = lower value 1 | locus YCL061C, strain MRC1, stronger effect = lower value 1 | locus YCL069W, strain vba3, stronger effect = lower value 0.97 | locus YCR088W, strain abp1, stronger effect = lower value 0.989 | locus YDL005C, strain med2, stronger effect = lower value 0.978 | locus YDL035C, strain GPR1, stronger effect = lower value 1.01 | locus YDL040C, strain nat1, stronger effect = lower value 0.976 | locus YDL074C, strain BRE1, stronger effect = lower value 0.979 | locus YDL101C, strain DUN1, stronger effect = lower value 1 | locus YDL134C, strain PPH21, stronger effect = lower value 1 | locus YDL185W, strain tfp1, stronger effect = lower value 0.995 | locus YDL192W, strain arf1, stronger effect = lower value 0.999 | locus YDR001C, strain nth1, stronger effect = lower value 0.993 | locus YDR069C, strain doa4, stronger effect = lower value 0.969 | locus YDR101C, strain arx1, stronger effect = lower value 0.99 | locus YDR137W, strain rgp1, stronger effect = lower value 1.01 | locus YDR150W, strain NUM1, stronger effect = lower value 1.01 | locus YDR159W, strain sac3, stronger effect = lower value 0.937 | locus YDR162C, strain NBP2, stronger effect = lower value 1 | locus YDR297W, strain sur2, stronger effect = lower value 0.997 | locus YDR318W, strain mcm21, stronger effect = lower value 0.996 | locus YDR334W, strain swr1, stronger effect = lower value 0.974 | locus YDR335W, strain msn5, stronger effect = lower value 0.988 | locus YDR363W, strain ESC2, stronger effect = lower value 1.03 | locus YDR388W, stronger effect = lower value 0.998 | locus YDR392W, strain spt3, stronger effect = lower value 0.898 | locus YDR502C, strain sam2, stronger effect = lower value 1.01 | locus YEL003W, strain gim4, stronger effect = lower value 0.964 | locus YEL037C, strain rad23, stronger effect = lower value 0.965 | locus YEL061C, strain CIN8 (second series), stronger effect = lower value 0.976 | locus YEL061C, strain CIN8, stronger effect = lower value 1.01 | locus YER002W, strain NOP16, stronger effect = lower value 1 | locus YER015W, strain faa2, stronger effect = lower value 0.978 | locus YER016W, strain bim1, stronger effect = lower value 0.976 | locus YER110C, stronger effect = lower value 1 | locus YER111C, strain swi4, stronger effect = lower value 0.971 | locus YER155C, strain BEM2 (second series), stronger effect = lower value 0.992 | locus YER155C, strain BEM2, stronger effect = lower value 1.01 | locus YER167W, strain BCK2, stronger effect = lower value 1.02 | locus YFR010W, strain ubp6, stronger effect = lower value 0.956 | locus YGL078C, strain dbp3, stronger effect = lower value 1 | locus YGL086W, strain mad1, stronger effect = lower value 0.998 | locus YGL167C, strain pmr1, stronger effect = lower value 0.987 | locus YGL173C, strain kem1, stronger effect = lower value 0.982 | locus YGL227W, strain vid30, stronger effect = lower value 0.989 | locus YGL240W, strain doc1, stronger effect = lower value 0.979 | locus YGL248W, strain PDE1, stronger effect = lower value 1.01 | locus YGL253W, strain hxk2, stronger effect = lower value 0.956 | locus YGR135W, strain pre9, stronger effect = lower value 0.993 | locus YGR229C, strain SMI1, stronger effect = lower value 0.996 | locus YGR252W, strain gcn5, stronger effect = lower value 0.931 | locus YHR013C, strain ard1, stronger effect = lower value 0.988 | locus YHR027C, strain rpn1, stronger effect = lower value 0.984 | locus YHR030C, strain SLT2, stronger effect = lower value 1.01 | locus YHR079C, strain IRE1 (second series), stronger effect = lower value 0.994 | locus YHR079C, strain IRE1, stronger effect = lower value 1.1 | locus YHR094C, strain hxt1, stronger effect = lower value 0.998 | locus YHR129C, strain ARP1, stronger effect = lower value 1.01 | locus YHR142W, strain chs7, stronger effect = lower value 0.97 | locus YHR200W, strain rpn10, stronger effect = lower value 1 | locus YIL066C, strain RNR3, stronger effect = lower value 1.02 | locus YIL073C, strain SPO22, stronger effect = lower value 1.01 | locus YIL125W, strain kgd1, stronger effect = lower value 1 | locus YIR030C, strain dcg1, stronger effect = lower value 0.995 | locus YJL092W, strain hpr5, stronger effect = lower value 0.979 | locus YJL095W, strain BCK1 (second series), stronger effect = lower value 0.997 | locus YJL095W, strain BCK1, stronger effect = lower value 0.988 and 1.01 | locus YJL115W, strain asf1, stronger effect = lower value 0.99 | locus YJL129C, strain trk1, stronger effect = lower value 0.95 | locus YJL134W, strain LCB3, stronger effect = lower value 1 | locus YJL154C, strain vps35, stronger effect = lower value 0.992 | locus YJL164C, strain tpk1, stronger effect = lower value 0.975 | locus YJL166W, strain qcr8, stronger effect = lower value 1.01 | locus YJL168C, strain set2, stronger effect = lower value 0.991 | locus YJL187C, strain SWE1 (second series), stronger effect = lower value 1 | locus YJL187C, strain SWE1, stronger effect = lower value 0.989 | locus YJR043C, strain POL32, stronger effect = lower value 1.01 | locus YJR066W, strain TOR1, stronger effect = lower value 0.982 | locus YJR075W, strain HOC1, stronger effect = lower value 0.997 | locus YKL009W, strain mrt4, stronger effect = lower value 0.998 | locus YKL068W, stronger effect = lower value 1 | locus YKL085W, strain MDH1 (second series), stronger effect = lower value 1.01 | locus YKL085W, strain MDH1, stronger effect = lower value 1.01 | locus YKL160W, strain elf1, stronger effect = lower value 1.04 | locus YKL190W, strain CNB1, stronger effect = lower value 1.01 | locus YKR001C, strain vps1, stronger effect = lower value 1.02 | locus YKR026C, strain gcn3, stronger effect = lower value 0.991 | locus YLL001W, strain dnm1, stronger effect = lower value 1 | locus YLL026W, stronger effect = lower value 0.99 | locus YLL041C, strain sdh2, stronger effect = lower value 0.969 | locus YLR027C, strain aat2, stronger effect = lower value 0.986 | locus YLR039C, strain RIC1, stronger effect = lower value 1.06 | locus YLR058C, strain SHM2, stronger effect = lower value 1.01 | locus YLR102C, strain apc9, stronger effect = lower value 0.987 | locus YLR113W, strain HOG1, stronger effect = lower value 0.999 | locus YLR221C, strain rsa3, stronger effect = lower value 1.02 | locus YLR258W, strain gsy2, stronger effect = lower value 0.997 | locus YLR262C, strain YPT6 (second series), stronger effect = lower value 1.02 | locus YLR262C, strain YPT6, stronger effect = lower value 0.994 | locus YLR268W, strain sec22, stronger effect = lower value 1.01 | locus YLR320W, strain mms22, stronger effect = lower value 1.04 | locus YLR330W, strain CHS5, stronger effect = lower value 1.01 | locus YLR342W, strain FKS1 (second series), stronger effect = lower value 1.02 | locus YLR342W, strain FKS1, stronger effect = lower value 0.99 | locus YLR357W, strain rsc2, stronger effect = lower value 0.985 | locus YLR370C, strain arc18, stronger effect = lower value 0.999 | locus YLR371W, strain rom2, stronger effect = lower value 0.996 | locus YLR384C, strain iki3, stronger effect = lower value 0.994 | locus YLR418C, strain cdc73, stronger effect = lower value 0.976 | locus YML016C, strain PPZ1, stronger effect = lower value 1.01 | locus YML032C, strain rad52, stronger effect = lower value 0.988 | locus YML120C, strain ndi1, stronger effect = lower value 1.02 | locus YML124C, strain tub3, stronger effect = lower value 0.995 | locus YMR058W, strain fet3, stronger effect = lower value 0.968 | locus YMR078C, strain ctf18, stronger effect = lower value 0.994 | locus YMR125W, strain sto1, stronger effect = lower value 0.992 | locus YMR129W, stronger effect = lower value 0.983 | locus YMR205C, strain PFK2, stronger effect = lower value 1.01 | locus YMR223W, strain ubp8, stronger effect = lower value 0.997 | locus YMR231W, strain pep5, stronger effect = lower value 0.989 | locus YMR307W, strain GAS1, stronger effect = lower value 1.02 and 0.989 | locus YNL067W, strain RPL9B, stronger effect = lower value 1 | locus YNL071W, strain lat1, stronger effect = lower value 0.98 | locus YNL128W, strain TEP1, stronger effect = lower value 0.995 | locus YNL153C, strain GIM3, stronger effect = lower value 0.968 | locus YNL175C, strain NOP13, stronger effect = lower value 0.993 | locus YNL183C, strain NPR1, stronger effect = lower value 0.956 | locus YNL197C, strain WHI3, stronger effect = lower value 0.988 | locus YNL209W, strain ssb2, stronger effect = lower value 0.993 | locus YNL224C, strain SQS1, stronger effect = lower value 0.999 | locus YNL233W, strain BNI4, stronger effect = lower value 0.982 | locus YNL248C, strain rpa49, stronger effect = lower value 0.973 | locus YNL250W, strain rad50, stronger effect = lower value 1.01 | locus YNL271C, strain bni1, stronger effect = lower value 0.998 | locus YNL298W, strain CLA4, stronger effect = lower value 0.991 | locus YNL307C, strain MCK1, stronger effect = lower value 0.997 | locus YNL322C, strain KRE1 (second series), stronger effect = lower value 0.988 | locus YNL322C, strain KRE1, stronger effect = lower value 1.02 | locus YNR049C, strain mso1, stronger effect = lower value 0.984 | locus YNR052C, strain pop2, stronger effect = lower value 1 | locus YOL012C, strain htz1 2.13 | locus YOL147C, strain pex11, stronger effect = lower value 1 | locus YOR001W, strain rrp6, stronger effect = lower value 0.928 | locus YOR061W, strain CKA2, stronger effect = lower value 1.02 | locus YOR069W, strain VPS5, stronger effect = lower value 1.01 | locus YOR070C, strain gyp1, stronger effect = lower value 0.996 | locus YOR080W, strain dia2, stronger effect = lower value 0.986 | locus YOR083W, strain WHI5 (second series), stronger effect = lower value 0.981 | locus YOR106W, strain vam3, stronger effect = lower value 1.01 | locus YOR136W, strain idh2, stronger effect = lower value 1 | locus YOR144C, strain elg1, stronger effect = lower value 0.999 | locus YOR184W, strain ser1, stronger effect = lower value 0.997 | locus YOR231W, strain MKK1, stronger effect = lower value 1.02 | locus YOR265W, strain rbl2, stronger effect = lower value 0.997 | locus YOR270C, strain vph1, stronger effect = lower value 0.948 | locus YOR290C, strain snf2, stronger effect = lower value 0.931 | locus YOR316C, strain cot1, stronger effect = lower value 0.999 | locus YPL051W, strain arl3, stronger effect = lower value 1.05 | locus YPL055C, strain LGE1, stronger effect = lower value 0.996 and 1.03 | locus YPL078C, strain atp4, stronger effect = lower value 1 | locus YPL106C, strain sse1, stronger effect = lower value 1.01 | locus YPL240C, strain hsp82, stronger effect = lower value 0.99 | locus YPL241C, strain CIN2, stronger effect = lower value 1 | locus YPL256C, strain CLN2, stronger effect = lower value 1 | locus YPR119W, strain clb2, stronger effect = lower value 0.994 | locus YPR141C, strain kar3, stronger effect = lower value 0.995 | locus YPR163C, strain tif3, stronger effect = lower value 1 | locus YPR167C, strain met16, stronger effect = lower value 0.996 | strain wtn01, stronger effect = lower value 0.994
active: locus YDR195W, strain ref2 0.135 | locus YKR091W, strain srl3, stronger effect = lower value 0.551 | locus YOR083W, strain WHI5, stronger effect = lower value 0.233
